Inconclusive results are not listed. The source made the active and inactive calls. How the source made its calls: active means hit-call score of the fitted dose curve at least 0.9, where 1 is the maximum; inconclusive means response in the unintended direction; inactive means score below 0.9.
Molecular target: human Spleen Associated Tyrosine Kinase (Syk), SYK (gene 6850) (UniProt P43405)
Assay: NVS_ENZ_hSyk: NovaScreen (NVS) Enzymatic Assay for human Spleen Associated Tyrosine Kinase (Syk)
Experimental: NVS_ENZ_hSyk is a biochemical, single-readout assay that uses extracted gene-proteins in a cell-free assay. Measurements were taken 1 hour after chemical dosing in a 96-well plate.NVS_ENZ_hSyk is one of one assay component(s) measured or calculated from the NVS_ENZ_hSyk assay. It is designed to make measurements of enzyme activity, a form of enzyme reporter, as detected with fluorescence intensity signals by Fluorescence and electrophoretic mobility shift technology.Data from the assay component NVS_ENZ_hSyk was analyzed into 1 assay endpoint. This assay endpoint, NVS_ENZ_hSyk, was analyzed in the positive analysis fitting direction relative to DMSO as the negative control and baseline of activity. Using a type of enzyme reporter, loss-of-signal activity can be used to understand changes in the enzymatic activity as they relate to the gene SYK. Furthermore, this assay endpoint can be referred to as a primary readout, because this assay has produced […] where this one serves a enzymatic activity function. To generalize the intended target to other relatable targets, this assay endpoint is annotated to the kinase intended target family, where the subfamily is non-receptor tyrosine kinase.
Binding assays used specific radioligands (tritiated, iodinated) with non-radioactive competitive displacement ligands in agonist or antagonist protocols (as indicated) and various reference compounds and inhibitors to titrate specific binding to receptors and transporters. Most enzyme assays (CYPs, kinases, phosphatases, proteases, HDACs) used recombinant protein and specific substrates (fluorescence mostly, some colorimetric and radioactive) and inhibitors, followed by a biochemical separation of substrate and product. All assays for the biochemical HTS were initially run in duplicate at a single concentration (10 uM for CYP450 assays and 25 uM for all others). Assay-chemical combinations meeting a pre-defined threshold (e.g., 30% inhibition and other criteria defined below) were then run in singleton concentration-response format with maximum concentration of 20 uM for CYPs and 50 uM for all others. Each assay was run with positive and negative controls, and concurrent controls on every plate. The follow-up (secondary) screen tested active chemical-pairs in concentration series, as well as a few additional assays not tested in the primary screen, some selected negative inactives, and several cases re-run in the concentration series for confirmatory purposes.

Question: How did the outcome turn out when CC[C@H](C)[C@H]1O[C@]2(C=C[C@@H]1C)C[C@@H]1C[C@@H](C/C=C(\C)[C@@H](O[C@H]3C[C@H](OC)[C@@H](O[C@H]4C[C@H](OC)[C@@H](NC)[C@H](C)O4)[C@H](C)O3)[C@@H](C)/C=C/C=C3\CO[C@@H]4[C@H](O)C(C)=C[C@@H](C(=O)O1)[C@]34O)O2 was run?
Answer: Its outcome is “inactive”.

Question: Which AC50 does the source give for S=C(S)NCCNC(=S)S.[Mn+2].[S-]C([S-])=NCCN=C([S-])[S-].[Zn+2] here?
Answer: The AC50 was 9.71 µM (active).

Question: Which outcome does the source give for CCOCN(C(=O)CCl)c1c(C)cccc1CC here?
Answer: Its outcome is “inactive”.

Question: For COP(N)(=O)SC (configuration not stated), which outcome is on record?
Answer: Its outcome is “inactive”.

Question: Which outcome does the source give for CNc1cnn(-c2cccc(C(F)(F)F)c2)c(=O)c1Cl here?
Answer: Its outcome is “inactive”.

Question: Which AC50 does the source give for O=C(O)C1(C(=O)Nc2ccc(Cl)cc2Cl)CC1 here?
Answer: The AC50 was 15.4 µM (active).

Question: How did the outcome turn out when CCNc1nc(Cl)nc(NC(C)C)n1 was run?
Answer: Its outcome is “inactive”.

From PubChem BioAssay AID2283221 (EPA ToxCast)
